Results as given in PubChem BioAssay (Tox21).
Results filed as inconclusive are left out. The source made the active and inactive calls. The call rests on the fitted dose curve; in most records, active means well fitted cell-killing curve with a large enough effect in the repeat runs; inconclusive means weak or mixed curves, or effect the other way; inactive means no such curve, though single readings can be large or run the other way.

Experiment: qHTS assay to identify small molecule agonists of the estrogen receptor alpha (ER-alpha) signaling pathway in the presence of an antagonist - cell viability counter screen (AID 1259386);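 further: cells exposed to compounds for 22 h at 37 °C before the viability read; nearly all actives have a fitted effect of over 30% in size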
Conditions: VM7Luc4E2 viability, CellTiter-Fluor fluorescence, 22 h; series mostly up to 92.4 µM; activity change, negative = cytotoxicity: at the top concentration
Description: National Center for Advancing Translational Sciences [NCATS]
NIH Chemical Genomics Center [NCGC]
U.S. Environmental Protection Agency [EPA]
National Institutes of Environmental Health Sciences [NIEHS]
National Toxicology Program [NTP]
U.S. Food and Drug Administration [FDA]
Estrogen receptor (ER), a member of nuclear hormone receptor plays an important role in development, metabolic homeostasis and reproduction. Two subtypes of ER, ER-alpha and ER-beta, have similar expression patterns with some uniqueness in both types. Endocrine disrupting chemicals (EDCs) and their interactions with steroid hormone receptors like ER causes disruption of normal endocrine function. Therefore, it is important to understand the effect of environmental chemicals in ER signaling pathway. For identifying ER agonists, VM7Luc4E2 cell line has been used in the current assay.
VM7Luc4E2 cell line (provided by Denison MS, University of California) endogenously expresses full-length ER-alpha and is stably transfected with a plasmid containing four estrogen responsive elements (ERE) upstream of a luciferase reporter gene. This current screening for measuring luciferase reporter gene activity using VM7Luc4E2 cells against Tox21 10K library collection is a confirmation study on agonist mode screening in presence of ER-antagonist (ICI-182,780) at 10.0nM final concentration. The cytotoxicity of the compounds was tested in parallel by measuring the cell viability using CellTiter-Fluor assay system (Promega, Madison, WI) in the same wells.
Tox21 Assay Protocol Summary:
VM7Luc4E2 cells were cultured in phenol red free assay medium containing 10% charcoal stripped FBS for 5 days prior to the assay. The cells were dispensed at 4,000 cells in 4uL of assay medium per well into white wall/solid-bottom 1536-well plates (Corning Life Sciences, Corning, NY) using a Multidrop Combi (Thermo Fisher Scientific Inc., Waltham, MA) dispenser. After the assay plates were incubated at 37C and 5% CO2 for 24hr, 1uL of 10.0nM (final concentration) ICI-182,780 or assay buffer was added using two separate tips of Flying Reagent Dispenser (FRD, Aurora Discovery, San Diego, CA). Then 23nL of compounds dissolved in DMSO at 15 concentrations and positive controls or DMSO only was transferred to the assay plates by a Pintool station (Wako, San Diego, CA). The assay plates were incubated at 37C and 5% CO2 for 22hr. After 21hr incubation at 37C, 1uL/well CellTiter-Fluor reagent (Promega Corporation, Madison, WI) was added to each well using FRD and after 1hr incubation at 37C and 5% CO2, the fluorescence signal was measured on ViewLux plate reader (PerkinElmer, Shelton, CT).
On the % scale 0 is the no-effect control and ±100 the full control effect.

Compound | activity change, negative = cytotoxicity | Potency
O=c1cc(-c2ccccc2)oc2ccccc12 | -7.85% (inactive) | –
N=c1nc(N2CCCCC2)cc(N)n1O | 1.32% [at 42.5 µM] (inactive) | –
O=C(O)Cc1ccc(CCNS(=O)(=O)c2ccc(Cl)cc2)cc1 | 0% [at 42.5 µM] (inactive) | –
N[C@H]1CN(c2c(F)cc3c(=O)c(C(=O)O)cn(C4C[C@H]4F)c3c2Cl)CC12CC2 (stereo not given in full) | 1.09% [at 42.5 µM] (inactive) | –
CO[C@]12C[C@@H](COC(=O)c3cncc(Br)c3)CN(C)[C@@H]1Cc1cn(C)c3cccc2c13 | -0.671% [at 42.5 µM] (inactive) | –
C=C(C)C(=O)OCCCCCCCC(C)C | 3.17% (inactive) | –
Cc1ccc(Cl)cc1Cl | 3.89% (inactive) | –
OC(CCN1CCCCC1)(c1ccccc1)C1CC2C=CC1C2 (stereo not given) | -6.81% [at 42.5 µM] (inactive) | –
c1ccc([C@H]2CN3CCSC3=N2)cc1 | -0.694% [at 42.5 µM] (inactive) | –
CN1CCN(c2cc3c(cc2F)c(=O)c(C(=O)O)cn3-c2ccc(F)cc2)CC1 | 0.379% [at 42.5 µM] (inactive) | –
O=c1n(CCO)c(=O)n(CCO)c(=O)n1CCO | – | inactive
O=c1cc(CO)occ1O | 0.145% [at 42.5 µM] (inactive) | –
CS(=O)(=O)O | 1.32% (inactive) | –
Nc1c[n+](N2CCOCC2)no1 | 5.3% [at 42.5 µM] (inactive) | –
Cc1cccn2c(=O)c(-c3nnn[nH]3)cnc12 | 5.01% [at 19 µM] (inactive) | –
CCCCC/C=C\CCC=O | -1.88% (inactive) | –
CC(C)NC(=O)NC(C)C | -3.31% (inactive) | –
Nc1c2c(nc3ccccc13)CCCC2O (stereo not given) | -5.24% [at 42.5 µM] (inactive) | –
c1ccc(CC2=NCCN2)cc1 | -0.208% [at 42.5 µM] (inactive) | –
CCOC(=O)C(=O)OCC | -2.39% (inactive) | –

Compound | activity change, negative = cytotoxicity | Potency
Cc1cc2c(cc1S(N)(=O)=O)S(=O)(=O)CCC2 | 8.11% [at 42.5 µM] (inactive) | –
O=C[C@H](O)[C@@H](O)[C@H](O)[C@H](O)CO | 1.91% (inactive) | –
O=C(O)CN(CCOCCOCCN(CC(=O)O)CC(=O)O)CC(=O)O | 2.94% [at 0.349 µM] (inactive) | –
CCCCCCCCCCCCN(CCCCCCCCCCCC)CCCCCCCCCCCC | 0.104% (inactive) | –
NS(=O)(=O)c1ccccc1Cl | -0.463% (inactive) | –
CCC(C)C1CCCCC1=O (stereo not given) | 0.392% (inactive) | –
Cc1ccc(=O)n(-c2ccccc2)c1 | 1.09% [at 42.5 µM] (inactive) | –
OCCOc1ccc(OCCO)cc1 | 5.17% (inactive) | –
O=Cc1cccc([N+](=O)[O-])c1 | 8.33% (inactive) | –
CCc1ccc(O)c(OC)c1 | 0.854% (inactive) | –
Cn1c(N)c(N=O)c(=O)n(C)c1=O | -5.31% (inactive) | –
C=CCS(=O)(=O)O | 2.83% (inactive) | –
Nc1ccc(S(=O)(=O)Nc2ccnn2-c2ccccc2)cc1 | 1.05% [at 19 µM] (inactive) | –
CN(C(=O)c1c(O)c2ccccc2n(C)c1=O)c1ccccc1 | -1.77% [at 42.5 µM] (inactive) | –
CCOC(C)(C)C | 0.243% (inactive) | –
ClC(Cl)(Br)Br | 3.27% (inactive) | –
O=C1CC2CC1C1CCCC21 (stereo not given) | 3.53% (inactive) | –
COC(=O)C1=C(C)NC(C)=C(C(=O)OC)C1c1ccccc1[N+](=O)[O-] | -2.48% [at 42.5 µM] (inactive) | –
NS(=O)(=O)c1cc(C(=O)O)cc(N2CCCC2)c1Oc1ccccc1 | -3.91% [at 42.5 µM] (inactive) | –
CC(=O)OCC(=O)[C@@]1(O)CCC2C3CCC4=CC(=O)CC[C@]4(C)C3[C@@H](O)C[C@@]21C (stereo not given in full) | 3.01% [at 42.5 µM] (inactive) | –
